CYP2C9 activ: increases human cytochrome P450 2C9 activity. recombinant CYP2C9, luciferin-H conversion, luminescence; hits give high values; factor 1 = untreated enzyme, 0 = blocked. AID 1024. activation factor at 5 µM. 96,000 compounds, 1.4% hits. P11712;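 active = activation factor of 2 or more for CYP2C9 at a 5 µM dose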;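 also: 0 = sulfaphenazole-blocked wells and 1 = vehicle-only wells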
EphB4 ephrin blk: blocks human EphB4 binding to ephrin-B2; P54760; EphB4 LBD / TNYL-RAW-Alexa532 peptide, fluorescence polarization; inhibition, % at 7 µM; 97,000 compounds, 0.15% hits; AID 720;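 active = inhibition above the screen-wide mean inhibition plus 3 SD, cut at about 15% in these data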;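 also: 0% = DMSO wells and 100% = excess unlabeled TNYL-RAW peptide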
CYP2C19 act: increases human CYP2C19 enzyme activity. AID 1025. 96,000 tested, under 10 active. recombinant CYP2C19, luciferin-H EGE luminescence; hits give high values; 0 = fully inhibited enzyme, 1 = untreated enzyme. P33261. activation factor at 5 µM;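 active = activation factor of at least 2 at 5 µM in the primary screen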;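 also: 0 = wells with 2.5 mM tranylcypromine and 1 = vehicle-only wells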
CYP2C19 inh: human CYP2C19 inhibition | P33261 | CYP2C19 Supersomes, luciferin-H EGE luminescence, 30 min | inhibition, % at 5 µM | 96,000 compounds, 21% hits;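 active = CYP2C19 inhibition above a set limit at 5 µM in the primary screen, cut at about 50% in these data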;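 also: plate controls were negative control wells for no effect and 2.5 mM tranylcypromine positive control for full effect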
CYP2C9 inh: blocks human cytochrome P450 2C9; P11712; CYP2C9 Supersomes, luciferin-H conversion, luminescence; inhibition, % at 5 µM; 96,000 compounds, 20% hits;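 active = blocking of liver enzyme CYP2C9 beyond about 50% at 5 µM, limit read from the data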
* = called active by the depositor; . = no result given. Sampled rows, rich in hits. Any-hit rate of the full collection: about 27%.

SMILES	CYP2C9 activ	EphB4 ephrin blk	CYP2C19 act	CYP2C19 inh	CYP2C9 inh
O=C(CCn1c(=O)oc2ccccc21)N1CCC2(CC1)OCCO2	1.1	-6	0.6	44	-9
CCCCCCn1c(=O)c(C(=O)Nc2ccncc2)c(O)c2ccccc21	0.6	.	0.8	22	42
Cc1ccc(N2C(=O)NC(=O)/C(=C/c3ccc(OC(=O)c4cccs4)cc3)C2=O)cc1	1	-2	0.5	54*	-2
CCC1CN(C)CCC1(OC(C)=O)c1ccccc1 (configuration not stated)	.	6	.	.	.
Cc1cc(C)n(CCOC(=O)C2C(C=C(Cl)Cl)C2(C)C)n1 (configuration not stated)	0.3	3	0.1	92*	75*
Cc1cccc(N2C(=O)NC(=O)C3(Cc4cc(C)ccc4N(C)C3)C2=O)c1 (configuration not stated)	0.4	-7	0.9	13	63*
COc1ccc2c(c1)CC1(CN2C)C(=O)NC(=O)N(c2ccc(F)cc2)C1=O (configuration not stated)	0.3	6	0.8	19	71*
CCC(=NCc1ccco1)c1c(O)n(C2CCCCC2)c(=O)[nH]c1=O	0.5	4	0	96*	51*
CCC(COC(=O)NC)NC(=O)Oc1cccc(C)c1 (configuration not stated)	1.1	0	0.8	18	-7
CN1CCN(Cc2nc3ccccc3c(=O)[nH]2)CC1	1	-9	1.1	-10	-2
C=CCn1c(O)c(C(CC)=NCc2cc(OC)cc(OC)c2)c(=O)[nH]c1=O	0	-3	0.5	46	95*
Cc1ccc(S(=O)(=O)Cc2ccc(C(=O)N3CCC4(CC3)OCCO4)o2)cc1	0.3	-8	0.4	62*	70*
CCc1ccc(N2C(=O)NC(=O)C(Cc3ccc(OC)cc3OC)C2=O)cc1 (configuration not stated)	0.9	-4	0.9	10	13
COc1ccc2c(c1OC)C(=O)OC2c1c(O)n(Cc2ccc(F)cc2)c(=O)[nH]c1=O (configuration not stated)	0.7	.	1	0	28
O=c1[nH]c(=O)n(CCC2=CCCCC2)c(O)c1C=Nc1cccc(F)c1	1.1	3	0.9	5	-12
Cc1ccc2c(c1)CC1(CN2C)C(=O)NC(=O)N(CCC2=CCCCC2)C1=O (configuration not stated)	0.6	-6	0.7	29	44
O=C(NCc1ccc(C(=O)N2CCC3(CC2)OCCO3)cc1)c1cccc(Br)c1	0.8	2	0.9	12	24
CCc1sc(C(=O)N2CCC3(CC2)OCCO3)cc1Br	1.7	.	0	96*	-65
O=C(Cc1ccccc1)N1CCN(CC2CC=CCC2)CC1 (configuration not stated)	0.9	5	0.5	48	5
COc1cccc(-n2nc(C(=O)N3CCC4(CC3)OCCO4)c3ccccc3c2=O)c1	0.6	.	0.9	13	36
CCCSc1nc(O)c(CC)c(=O)n1C(C)CC (configuration not stated)	0.8	1	0.8	22	17
CCC(=O)Nc1ccc(N2CCN(CC)CC2)c(Cl)c1	1	2	1	1	0
COc1cccc(C2=NOC(C(=O)N3CCC4(CC3)OCCO4)C2)c1 (configuration not stated)	1	0	0.3	67*	-2
CN(C)CCN=Cc1c(O)n(Cc2ccco2)c(=O)[nH]c1=O	1.1	3	0.9	11	-10
O=C(c1ccc2c(c1)ncn2C1CCCCC1)N1CCC2(CC1)OCCO2	1.1	-5	1	5	-10
CCOc1cc(C=C2C(=O)NC(=O)NC2=O)ccc1OS(=O)(=O)c1ccccc1	1	5	0.5	54*	5
CCCCCSc1cc(OC)c(CCN)cc1OC	0.5	-8	0	96*	45
O=C(c1cc2c(s1)CCCCCC2)N1CCC2(CC1)OCCO2	0.3	0	0	97*	73*
CN1C(=O)/C(=C/c2ccc(N3CCCCCC3)o2)C(=O)NC1=S	.	-7	.	.	.

Screening data from PubChem.
